# Hits are enriched below; roughly 7.3% of the tested compounds scored in any of these assays.
# VACV mCherry inh = qHTS for Stage-Specific Inhibitors of Vaccinia Orthopoxvirus: mCherry Reporter Primary qHTS; hit rate 0.63% among 310,000; AID 720579, 2013; Potency, µM (titrated, usually from 36.5 µM), hits mostly inhibitors; Vaccinia virus mCherry reporter infection, fluorescence; calls by dose curve; tested in A549 cells; also: nearly all actives have a fitted effect of over 35% in size
# HCMV inh = qHTS Assay for inhibitors of the human cytomegalovirus (HCMV). activity change, negative = inhibition, % at 57.5 µM. hit rate 4.5% among 410,000. HFF cells, HCMV-luciferase reporter, 72 h; stronger effect = lower value; in the data active = activity change below about -60%; inconclusive = no clear call, values can overlap the other calls; inactive = above about -39%
#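 Two compound doses tested in HFFs infected with HCMV-luciferase, MOI 1 PFU/cell, 72 h at 37C. Lysate luminescence read with OneGlo; data normalized against buffer-only and 10uM Salinomycin inhibitor controls.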
# Vaccinia Venus = qHTS for Stage-Specific Inhibitors of Vaccinia Orthopoxvirus: Venus Reporter Primary qHTS; AID 720580, 2013; hit rate 0.46% among 330,000; Vaccinia virus Venus reporter expression, fluorescence; Potency, µM (highest dose often 36.5 µM), hits mostly inhibitors; calls by dose curve; tested in A549 cells; also: nearly all actives have a fitted effect of over 30% in size
# FMDV inh = High Throughput Screening for Foot and Mouth Disease Virus Antivirals; FMDV antiviral cell-based qHTS; Potency, µM (titrated, usually from 57.9 µM), usual class: inhibitors; hit rate 1.2% among 410,000; AID 1159524, 2015; calls by dose curve; tested in HEK293T cells; also: read-out not given here; nearly all actives have a fitted effect of over 45% in size
# HCV inh = qHTS Assay for Inhibitors of Hepatitis C Virus (HCV) | Huh7.5.1 HCVcc-Cre infection, luciferase reporter, 44 h | Potency, µM (highest dose often 41.8 µM), most hits filed as inhibitors | hit rate 3.4% among 340,000; active = well fitted inhibition curve with a large enough effect; inconclusive = small, poorly fitted or top-dose-only effect, or another doubt; inactive = no such curve, though single readings can be large or run the other way
#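 Cells seeded at 1,000/well and cultured 4 h, then compounds added followed by HCVcc-Cre virus (~0.5 moi). After 44 h further culture, luciferase substrate was added, plates held 15 min at room temperature, and luminescence read for 15 sec.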
# Numbers stand for hits; n = inactive; u = inconclusive; x = no result given; [ ] = dose if it differs, or a comment.
SMILES,VACV mCherry inh,HCMV inh,Vaccinia Venus,FMDV inh,HCV inh
O=C(OCc1cc([N+](=O)[O-])cc2c1OCOC2)c1cccnc1SC(F)F,n,n,n,n,1µM
O=C(Nc1cccc(S(=O)(=O)N2CCCCCC2)c1)c1ccc2c(c1)OCO2,n,-62.1,u,n,u
Cc1ccc(Cn2c(SCC(=O)NCc3ccccc3Cl)nc3ccsc3c2=O)cc1,n,n,n,n,x
CCC1CCc2sc(C(=O)OCC(=O)N(CCOC)c3c(N)n(Cc4ccccc4)c(=O)[nH]c3=O)cc2C1 (stereo unspecified),n,n,n,n,u
COc1ccccc1N(C)S(=O)(=O)c1ccc(C(=O)NCC(c2ccco2)N2CCCCC2)cc1 (stereo unspecified),x,n,x,n,22.4µM
COc1ccc(-c2nc3ccc(N4CCCC4)cc3c(=O)[nH]2)cc1OC,u,n,n,n,10µM
Cc1oc2c(c1C(=O)c1ccc(Cl)cc1)C(=O)C(=O)c1ccccc1-2,n,u,n,u,10µM
CC1=NN(c2nc(N)nc(/C(C#N)=C/c3ccc([N+](=O)[O-])o3)n2)C(C)(C)C1,n,n,n,u,8.9µM
Cc1ccc(N(C)S(=O)(=O)c2cccc(C(=O)NC3CC(C)(C)NC(C)(C)C3)c2)cc1,u,n,n,n,u
COc1cc([N+](=O)[O-])ccc1NC(=O)CN(C)C,n,n,n,x,u
S=c1[nH]nc(-c2cc(-c3ccccc3)n[nH]2)n1/N=C/C(Br)=C/c1ccccc1,14µM,-100,u,u,u
C[C@H]1C(C(=O)N(C)C2CCCCC2)=Cc2c(n(-c3ccc(F)cc3)c(=O)n2CCCOc2ccccc2)C=C1c1ccccc1,x,n,x,x,x
COc1ccc(-c2c/c(=N\c3nc(-c4ccccc4)c(C)s3)c3ccccc3o2)cc1O,x,-96,u,u,u
COC(=O)[C@H](Cc1ccccc1)NC(=O)[C@@H](N)CC(=O)O,n,u,n,n,0.56µM
O=C(CCN1CCN(Cc2ccccc2)CC1)NNC(=O)Cc1ccc(Cl)c(Cl)c1,28µM,n,u,n,u
CCCCNC(=O)N1CCCN(c2ccc(C#N)cn2)CC1,x,-65,x,n,n
O=C(CN1CCN(c2ccc(F)cc2)CC1)N1N=CCC1c1ccccc1 (stereo unspecified),n,n,n,x,11µM
COc1cccc(-c2ccnc(-n3ncc(C(=O)N(C)CCc4ccccn4)c3C)n2)c1,n,x,n,n,x
OCCC(N1CCOCC1)C(O)(c1ccccc1)c1ccccc1 (stereo unspecified),x,n,x,x,x
Nc1nc(-c2ccc(NC(=O)c3ccco3)cc2)cs1,u,n,u,n,u
Cc1ccc(NC(=O)N(Cc2c[nH]c3ccccc23)C2CCCCCC2)cc1C,u,n,n,n,x
COc1cc(/C=C/C(=O)O)cc(OC)c1O,n,u,n,n,n
CC1CCN(C(=O)C2COc3ccccc3C2)CC1 (stereo unspecified),n,n,n,n,x
CCCc1nc(SCC(=O)c2ccc(OC)cc2)c2ccccc2n1,n,-83,n,u,13µM
CCN(CC)S(=O)(=O)c1cc(NC(=O)C(C)N2CC=C(c3ccccc3)CC2)ccc1C (stereo unspecified),u,n,n,u,11.2µM
SMILES,VACV mCherry inh,HCMV inh,Vaccinia Venus,FMDV inh,HCV inh
COc1ccc(CN2CCc3ccc(NC(=O)CCc4ccccc4OC)cc3C2)c(O)c1,u,-72.2,n,u,8.91µM
COc1cccc(CNc2nc(NCc3ccccc3)nc3ccsc23)c1,n,-102.1,n,u,x
O=S(=O)(c1ccc(F)cc1)N1CCC(n2c(C(F)(F)F)nc3cccnc32)CC1,n,n,n,n,x
O=C(NCc1ccccc1)C1Cc2c(-c3ccc4c(c3)OCO4)ccnc2O1 (stereo unspecified),n,-66.8,u,n,x
O=C(NCCc1nc(-c2ccccc2)cs1)c1ccc(Br)cc1,u,n,n,u,11.2µM
CC(=O)c1[nH]c(C)c(C(=O)NCc2ccc(Cl)cc2)c1C,n,-93.6,n,u,x
Cc1cc(NC(=O)CSc2nnc(C3COc4ccccc4O3)n2C)no1 (stereo unspecified),n,-78,n,n,n
CCOc1ccc(NC(=O)Cn2cc(C(=O)c3ccc(CC)cc3)c(=O)c3cc(C)ccc32)cc1,n,n,n,n,x
COc1ccc2c(c1)CC(C(=O)Nc1cc(Cl)ccc1C)CO2 (stereo unspecified),n[7.34 µM],n,n[7.34 µM],n,x
N#Cc1cc(C#N)c(N2CCN(c3cccc(Cl)n3)CC2)nc1N,x,n,x,n,11µM
CCN(CC)S(=O)(=O)c1ccc(Cl)c(C(=O)Nc2nncs2)c1,x,n,n,n,n
O=S(=O)(/N=C(\c1ccccc1)N1CCOCC1)c1ccc(Cl)cc1,n,u,n,n,n
Cc1ccc(OCCCCN2CCCCC2)c(C)c1,x,n,x,n,n
O=C(NCc1ccccc1)O[C@H]1CC[C@@]23CCCN2C(=O)CCC[C@H]3[C@H]1Cc1ccccc1,x,n,x,x,x
Nc1ncnc(N)c1NC(=O)c1ccccc1,x,-101,x,x,x
O=[N+]([O-])c1ccc2c(c1)ncn2CCc1ccccc1,x,u,x,n,n
O=C(CN(Cc1ccc(Br)cc1)S(=O)(=O)c1ccccc1)NCc1cccnc1,n,n,n,n,n
Cc1cc(Br)ccc1NC(=O)C(Cc1ccccc1)NS(=O)(=O)c1ccc(Br)s1 (stereo unspecified),n,-104,n,n,x
C[N+](C)(C)CC(O)CC(=O)[O-] (stereo unspecified),n,x,n,n,x
O=c1cc(-c2ccc(O)cc2)oc2ccc3ccccc3c12,x,-86,x,5.6µM,13µM
CC(=O)Nc1cccc(S(=O)(=O)N2CCCCCC2)c1,n,-100.1,n,n,n
CN1CCN(c2ccc(NC(=O)c3ccc(-c4ccc(Br)cc4)o3)cc2)CC1,u,n,n,n,10µM
O=c1cc(CN2CCN(Cc3ccccc3)CC2)c2ccc(O)c(O)c2o1,n,n,n,n,u
COc1cc(OC)c(N(C)C(=O)c2nn(C)c3c2CSc2ccccc2-3)cc1Cl,n,n,n,n,x
Cc1occc1C(=O)Nc1cccc(-c2nc(CNC(=O)c3cccc(C#CC(C)(C)O)c3)c(C)o2)c1,u,x,u,20µM,x
SMILES,VACV mCherry inh,HCMV inh,Vaccinia Venus,FMDV inh,HCV inh
CC(=O)Nc1ccc(-c2ccnc3c2CC(C(=O)NCc2ccccc2)O3)cc1 (stereo unspecified),n,-64.5,u,n,x
CC(=O)OC1CC(OC2C(O)CC(OC3C(O)CC(OC4CCC5(C)C(CCC6C5CC(O)C5(C)C(C7=CC(=O)OC7)CCC65O)C4)OC3C)OC2C)OC(C)C1OC1OC(CO)C(O)C(O)C1O (stereo unspecified),2.51µM,-100.1,0.891µM,u,0.562µM
O=C(COC(=O)c1ccccn1)Nc1ccc(S(=O)(=O)N2CCOCC2)cc1,x,n,n,n,n
COCCNc1nc(SCC(=O)N2CCN(c3ccccc3OC)CC2)nc2ccccc12,x,n,x,u,10µM
COCCCNCCCOc1ccc(Cl)cc1Br,x,n,x,n,13µM
Cc1ccc(NC(=O)NNC(=O)CSC2CCc3ccccc32)c(C)c1 (stereo unspecified),x,n,x,x,x
Cc1c(C(=O)NCc2ccc3c(c2)OCO3)sc(=O)n1Cc1ccc(-c2ccccc2)cc1,n,-67.2,n,n,x
C=CCn1c(=N)c(C(=O)NCCCOC)cc2c(=O)n3cccc(C)c3nc21,x,n,n,n,n

# Bioassay records deposited in PubChem BioAssay by National Center for Advancing Translational Sciences (NCATS).
